The supplement of paper PMC12632987

T1: USP38, Q8NB14
T1 chain: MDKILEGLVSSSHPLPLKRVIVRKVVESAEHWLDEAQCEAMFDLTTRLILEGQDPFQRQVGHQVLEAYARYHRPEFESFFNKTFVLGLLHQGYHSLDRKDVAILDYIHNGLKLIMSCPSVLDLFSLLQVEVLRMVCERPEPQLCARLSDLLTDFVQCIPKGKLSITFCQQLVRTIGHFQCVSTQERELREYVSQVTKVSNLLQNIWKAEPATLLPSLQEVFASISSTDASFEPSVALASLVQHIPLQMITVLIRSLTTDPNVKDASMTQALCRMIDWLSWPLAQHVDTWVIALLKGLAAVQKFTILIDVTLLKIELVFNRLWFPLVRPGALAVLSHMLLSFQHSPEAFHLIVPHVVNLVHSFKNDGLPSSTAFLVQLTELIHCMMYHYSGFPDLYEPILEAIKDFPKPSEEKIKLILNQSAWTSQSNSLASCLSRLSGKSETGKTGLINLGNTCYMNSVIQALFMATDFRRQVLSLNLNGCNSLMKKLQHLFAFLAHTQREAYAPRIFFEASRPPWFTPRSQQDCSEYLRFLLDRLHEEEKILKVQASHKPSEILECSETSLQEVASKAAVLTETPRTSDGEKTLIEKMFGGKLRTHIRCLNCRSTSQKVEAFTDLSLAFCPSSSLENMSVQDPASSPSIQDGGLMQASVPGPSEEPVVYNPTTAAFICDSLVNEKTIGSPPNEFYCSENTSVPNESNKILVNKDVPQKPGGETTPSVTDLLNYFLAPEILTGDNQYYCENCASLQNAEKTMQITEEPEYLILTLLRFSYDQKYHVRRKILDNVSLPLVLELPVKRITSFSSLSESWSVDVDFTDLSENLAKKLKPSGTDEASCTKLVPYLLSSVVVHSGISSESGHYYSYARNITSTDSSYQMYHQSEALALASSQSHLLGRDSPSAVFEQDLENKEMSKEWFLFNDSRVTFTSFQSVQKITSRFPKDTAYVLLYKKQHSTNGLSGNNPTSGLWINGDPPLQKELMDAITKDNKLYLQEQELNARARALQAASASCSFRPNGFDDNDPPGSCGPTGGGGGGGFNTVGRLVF

B1: usp_38_diff_out_13_93_71 (protein)
chain: STEEEIERLVEEAEERARRELEEMREEVEAGKLNVEEVLERSSELFRWLVEKYNEIKKLAKEAGLEELLKEAEERFNELINKATEEVTEMLEKVAERELA
B2: usp_38_diff_out_13_133_58 (protein)
chain: SAAEERRKKALERLEEAEKKVEELLKKAEEALKEGKIEEASKYVGEAAGIIVKTRSDLMALTKDDPELRKEILKRLKELEKKLNELIDKVVEAEKKKFLA
B3: usp_38_diff_out_13_133_56 (protein)
chain: SMAEKKREEAKKLLEETKKKVEKLLEEAEKALKEGDVEKAWEKVGEAAGTLLKARDELTDLTEDDPELRKEVLKELKKLEEKLNKLIDKVEKALREEFLK
B4: usp_38_diff_out_14_2_105 (protein)
chain: GEEEIKKATDKTLKKLEEATKKFKELKEKVKKDPSLAEEARKEAFKAWDEAGDAVGALAKLIEENKEHRATNKEATEKVNKALTEYTKAVLELLEEIAEA
B5: usp_38_diff_out_13_43_65 (protein)
chain: LREEAEKALAEADKALGEAYKLSQEIRDKIRESDPETAKKLVKLRKELDDAGNALADARVALELALHSGEGVEEAIAATRAAIAALKKKIAEAKKELAAL
B6: usp_38_diff_out_13_133_60 (protein)
chain: SAAEERRAEARRRLEEAEERVKALLKEAKAALKAGKIDEARKKVGEAAGVIVDTRSDLMALTRDDPELRREILKRLKELEKELDKLIDEVVKAEEEAFLA
B7: usp_38_diff_out_14_2_100 (protein)
chain: GEEELKAATDATLKTLDAAIKEAKELKKEVEEDPSKAEEARKRLFEAWDKAADAVGALAKLMEEHKELRELNKEAVEKVNKRITELTKVALEALELAAKA
B8: usp_38_diff_out_13_133_57 (protein)
chain: SAAEERRAEARARLAETEAEVEKLLKEAKAALKAGDIDEAEKKVGEAAGLILEARSDLFALTRDDPELRREIRRRLKELEKELDKLIDEVVEARKKEFLA
B9: usp_38_diff_out_13_93_69 (protein)
chain: EREERAEEIVERVERLGEELLKELEAAAADPSTTIEELLDLYSELVRRLVTATQAALAEARELGDEETVERILEISNETLLRLSELTTEALTAKAEAEAA
B10: usp_38_diff_out_13_133_59 (protein)
chain: SAAEERRREAERRLAEAERRIRELLEKAKKALEEGDIDEAERYVGEAAGIILRTRSDLMALTRDDPELRRRILRRLKELEEELNELIDEVVEAEKKRFLA
B11: usp_38_diff_out_13_133_54 (protein)
chain: AAAEARREEARRLLEEAEKEIEKLLKEAEKALEEGNIDKAYEYVAKAAGLLLETRDRLFDLTRDDPELRREVLKRLKELEKKLNELIDKVEAAERERFLA
B12: usp_38_diff_out_14_2_104 (protein)
chain: AKATIEAATAAALKAIDDGKKRLEELTKKVKEDPSKAEEAREEILAVWDEVGDAVGALAATLRANPAERATNKAATAEVNKALTEFTKKALEALEVAEEA
B13: usp_38_diff_out_13_93_70 (protein)
chain: SAEEKIKKLIEETKEKAKKKLEEMEEKVEAGELDVEEVLEEYSELMKYIVETHNEIEKLAKENGLEELLKEANKEFNELINETTEKVTEMLEKVAERQLA
B14: usp_38_diff_out_13_43_64 (protein)
chain: LREKAEKALAEADAALGRAYAVSRELRDKMREVNPEDAKKLLKARKKLDEVGNALADARAALETAMILGEGVEEAIPKVQAAVAKLKAAIEEAEKLLKEV
B15: usp_38_diff_out_13_93_75 (protein)
chain: SLEDEAAALLAEIRAEAEALAAELEALAEAGKITIEEVLERTSALVDRIAERTRAMVARLRAAGLEALARRLEEEVNRILLDLTERVGRILERLAEREAA
B16: usp_38_diff_out_13_93_77 (protein)
chain: SLEEKAKALLAEIEARAKALLEELEELAERGEITIEEVLERSSALFDEIAAETRAMVAELEAAGKKALAEELKKKVNEIILDATEGIGKILERLAEREAA
B17: usp_38_diff_out_13_93_72 (protein)
chain: SAEEEIEKILKEVEEEAEKELEELEKEVAAGRLTVEEVLRRAGELFSYIVKKHQEIEKIAKENGLEALLKEATEKVNELINKVTERVTAMLERVAARQLA
B18: usp_38_diff_out_13_133_63 (protein)
chain: SAAEERRAAARARLDAAVAEVERLLEEARRALEEGDVERAERYVGEAAGVLVRTRSELMALTRDDPELRREILRRLKELERRLEELIDEVEAARREAFLA
B19: usp_38_diff_out_14_2_101 (protein)
chain: AEEEIKKKKEETLKKLEEGIERLKKLKEEVKKDPSLAEKARKEAFEIHDEVADKVGELHKLILKNPELKELNKKAIKEVNEKLTEFTEALLEALEEAAAA
B20: usp_38_diff_out_13_93_73 (protein)
chain: DPAEELRREAEELIEELRRRTDELVARLEAGEITIEEALARFSELMDEAAERLRELIARAEALGLEALAREIRRRVLEAMVEATERLGAALERAAEREAA
B21: usp_38_diff_out_14_2_102 (protein)
chain: AEAEIEKATEETLAVLEEAIKKFEELEKEVEEDPSKAEEAFERILEEWDRAADAVGALARLLEAHPEVRETRKKAVAEVNEALTRLTEKATRALEKAAEA
B22: usp_38_diff_out_13_133_53 (protein)
chain: AAAEARRARALALLEEAEARVEKLIKEAEKALKEGKIDEARKYVAEAAGTLLRTRDELFDLTADDPELRREVLRRLKELTKRLDKVIDKVEKAERERFLA
B23: usp_38_diff_out_14_2_106 (protein)
chain: GEEEIKKATEETLKAIKEAIEKAKELKEKVKKDPSLAEEARKELFEAHDKVGDKVGALAKLIEEHKEYRETNKKAVKEVNEALKEYTEAVLELLEEIAEA
B24: usp_38_diff_out_14_2_107 (protein)
chain: AKEEIKKKTEETLKALDEAIKAAKKLKEEVKKDPSLAEKARKELFKLWDEVGDKVGELAKLLEENKEERETNKEAVEKVNEALTKFTKAVLEALEEIEKA
B25: usp_38_diff_out_13_133_62 (protein)
chain: SAAEERRKEALKELEETEKKIEELLKKAKEALKEGKIEEAEKYVGEAAGLILKARSDLMAKTKDDPELRKEILKRLKELEKKLNELIDEVNEALKKKFLE
B26: usp_38_diff_out_13_133_61 (protein)
chain: SAMEERRKEAREELEKAKKEIEELLKKAEEALKEGDIETAEKYVGEAAGLILDTRSDLMERTKDDPELRKEILKELKELEKKLNELIDKVVKAREEEFLK
B27: usp_38_diff_out_13_43_66 (protein)
chain: LEEEAEKVLKELDETLGEIYNLSLELRDKIRESDPETAKKLVEIKKRLDEVGNELADARRDLEIALISGEGLEEAIKKGKEKIEKAKKTIKEAKEELEKL
B28: usp_38_diff_out_14_2_108 (protein)
chain: AADKIKAATDATLAALEAAIAKAKELKERVKKDPSLAEEARKELFEAWDAVGDKVGALAKLLEENKAERATNKKATAEVNKALTEYTKAVLEALEEIAKA
B29: usp_38_diff_out_13_93_74 (protein)
chain: DLEARVEALLAAQEAEADALAAELAARAAAGEITVEEILERSSALADRIAEETRRAVAELEAAGEAALARRLRERTAEILLRLTERVGAILEELAAREAA
B30: usp_38_diff_out_13_133_55 (protein)
chain: AAAEAARAEAEALLAETEKRVEELLKKAKEALKAGDVETAEKYVGEAAGTLLEARDRLSDLTADDPELRREVLKRLKELEEKLNELIDEVEKALREEFLK
B31: usp_38_diff_out_13_93_67 (protein)
chain: DKEEEAKKLLEELKKFAEEKLKELEKLAKDPSVTIEELLEKYSELVSELITKHNEVKKKLDELGDEKTKKEATKITNEALLRMSEITTEALTRKQEEAEA
B32: usp_38_diff_out_13_93_76 (protein)
chain: TLEEKAEALLAEIRKRAEELLKELKKLAEEGKITIEEVLERSSKLFDEIAERTRAMVAELRAAGKEALAERVEKEVNEIILKATEGVGKILEFLAEKEAA

Biological target: T1, USP38, Q8NB14
Test: median log2 fold change of GCK-ALFA target abundance (FLAG IP / Myc IP barcode read proportion) (log2 ratio); each designed protein is fused to an ALFA-tag nanobody in HEK293 cells to bring the named protein to FLAG-tagged glucokinase (GCK); Myc marks an untargeted standard; higher = target protein stabilised (more abundant)
Conditions: target protein: 3xFLAG-MCP-GCK-ALFA reporter; HEK293 landing pad (RPLP)
Summary of the method: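 An ALFA-nanobody-fused binder library was recombined into HEK293 landing-pad cells and induced with 2 μg mL^−1 doxycycline. Cells were transfected with a plasmid expressing a FLAG-tagged target and a Myc-tagged standard. After 48 h, lysates underwent anti-FLAG and anti-Myc immunoprecipitation, and circular RNA barcodes were reverse transcribed, amplified and sequenced. Target abundance is the per-binder median log2 ratio of FLAG to Myc barcode read proportions. Barcodes needed ≥10^−7 proportion in both replicates, binders ≥3 barcodes per replicate, and a 10^−6 pseudocount was added; the two replicates were pooled.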

Binder | median log2 fold change
B1 | -0.429
B2 | 0.217
B3 | -0.0894
B4 | -0.792
B5 | 0.148
B6 | -0.0799
B7 | -0.611
B8 | 0.0932
B9 | -0.38
B10 | 0.136
B11 | -0.102
B12 | 0.0445
B13 | -0.785
B14 | -0.253
B15 | 0.213
B16 | -0.0527

Binder | median log2 fold change
B17 | -0.469
B18 | 0.0626
B19 | 0.0029
B20 | -0.395
B21 | -0.0129
B22 | 0.000412
B23 | -0.23
B24 | -0.442
B25 | 0.147
B26 | 0.145
B27 | 0.341
B28 | -0.78
B29 | 0.136
B30 | 0.299
B31 | 0.158
B32 | 0.124
